Several values for one entry are separate records, joined by “and”; a condition that tells them apart may be missing. Identical values can stand only once. A structure can be active in one record and inactive in another. Activity calls are given as the source filed them. Rule for the calls: active = hit-call score of the fitted dose curve at least 0.9, where 1 is the maximum; inactive = score below 0.9.
read-out: TIMP metallopeptidase inhibitor 1 (TIMP1), TIMP1 (gene 7076); assay: BSK_MyoF_TIMP1: BioMAP Diversity Plus: MyoF Assay for TIMP metallopeptidase inhibitor 1 (TIMP1) Biomarker Activity (AID 2284269); settings: primary human lung fibroblasts
Description: BSK_MyoF is a cell-based, multiplexed-readout assay that uses lung fibroblasts, […], with measurements taken at 24 hours after chemical dosing in a microplate: 96-well plate.BSK_MyoF_TIMP1 is an assay component measured in the BSK_MyoF assay. It measures TIMP-1 antibody related to regulation of gene expression using ELISA technology.Data from the assay component BSK_MyoF_TIMP1 was analyzed at the endpoint, BSK_MyoF_TIMP1, in the positive analysis fitting direction relative to DMSO as the negative control and baseline of activity. Using a type of binding reporter, gain or loss-of-signal activity can be used to understand protein changes. To generalize the intended target to other relatable targets, this assay endpoint is annotated to the 'protease' intended target family, where the subfamily is 'matrix metalloproteinase'.
The levels of cell surface (or secreted, indicated by the prefix "s") biomarker endpoints were measured by ELISA. Overt cytotoxicity to cells in confluent adherent cultures (all systems other than the BT system) was assessed by measuring total protein levels using sulforhodamine B (SRB) staining in parallel cultures at the time of biomarker measurements, indicated as SRB endpoints. For proliferation assays for adherent cell types, individual cell types are cultured at sub-confluence and relative cell numbers quantified by SRB staining at time points optimized for each system (48 h: 3C and CASM3C systems; 72 h: BT and HDF3CGF systems; 96 h: SAg system). SRB was performed by staining cells with 0.1% SRB after fixation with 10% TCA and reading wells at 560 nm.Viability and proliferation of PBMC (T cells) was quantified by Alamar Blue reduction for the SAg and BT systems. For PBMC viability (referred to as PBMC Cytotoxicity within the assay endpoint names), cells were plated (75,000/well in a 96-well plate) and then chemical samples added for 1 h before addition of activators, SEB and TSST-1 (20 ng/mL final concentration each). Cells were incubated for 90 h. Then, Alamar Blue (20 uL/well) (Invitrogen, Cat DAL1100) was added for 6 h, and the plates were read with a fluorescence microplate reader at 546/580 nm (excitation/emission). For PBMC proliferation, cells were plated and activated as above but incubated for only 16 h prior to addition of Alamar Blue. Plates were read after 6 h.

| Structure (SMILES) | outcome | AC50 |
| --- | --- | --- |
| CC(CCl)OP(=O)(OC(C)CCl)OC(C)CCl (stereo not given) | inactive |  |
| O=C(O)C(F)(F)C(F)(F)C(F)(F)C(F)(F)C(F)(F)C(F)(F)C(F)(F)C(F)(F)Cl |  | 30 µM (active) and 47.9 µM (active) |
| O=C(O)C(F)(F)C(F)(F)F | inactive |  |
| OCC(F)(F)C(F)(F)C(F)(F)C(F)(F)C(F)(F)C(F)F | inactive |  |
| FC(F)(F)C(F)(F)C(F)(F)C(F)(F)C(F)(F)C(F)(F)C(F)(F)I | inactive |  |
| Cc1ccc(S(=O)(=O)OCC(F)(F)C(F)(F)C(F)(F)C(F)(F)C(F)(F)C(F)F)cc1 | inactive |  |
| CO[Si](OC)(c1ccccc1)c1ccccc1 | inactive |  |
| CS(C)(=O)=O | inactive |  |
| FC(F)(F)C(F)(F)C(F)(F)C(F)(F)C(F)(F)C(F)(F)C(F)(F)Br | inactive |  |
| CCCCCCC(C)OC(=O)CCCCC(=O)OC(C)CCCCCC (stereo not given) | inactive |  |
| C=C(C)C(=O)OCC(F)(F)C(F)(F)C(F)(F)C(F)(F)C(F)(F)C(F)(F)C(F)(F)F | inactive |  |
| O=S(=O)(O)C(F)(F)C(F)(F)C(F)(F)C(F)(F)C(F)(F)C(F)(F)C(F)(F)F | inactive |  |
| CCCCCCCOC(=O)c1ccccc1C(=O)OCCCCCCC | inactive |  |
| OCCCC(F)(F)C(F)(F)C(F)(F)F | inactive |  |
| FC(F)(F)C(F)(F)C(F)(F)CI | inactive |  |
| OCC(F)(F)C(F)(F)C(F)(F)C(F)F | inactive |  |
| FC(F)(F)C(F)(F)C(F)(F)C(F)(F)C(F)(F)C(F)(F)CC1CO1 (stereo not given) | inactive |  |
| O=C(O)C(F)(OC(F)(F)C(F)(OC(F)(F)C(F)(F)C(F)(F)F)C(F)(F)F)C(F)(F)F (stereo not given) | inactive |  |
| FC(F)(F)C(F)(F)C(F)(F)C(F)(F)C(F)(F)C(F)(F)CCS | inactive |  |
| COC(=O)CCC(F)(F)C(F)(F)C(F)(F)C(F)(F)F | inactive |  |

| Structure (SMILES) | outcome | AC50 |
| --- | --- | --- |
| C=C(C)C(=O)OCC(F)(F)C(F)(F)C(F)(F)F | inactive |  |
| O=S(=O)(OCCOC(F)(F)F)C(F)(F)F | inactive |  |
| O=C(O)C(F)(F)C(F)(F)C(F)(F)C(F)(F)C(F)(F)C(F)(F)C(F)(F)C(F)(F)C(F)(F)C(F)(F)C(F)(F)C(F)(F)F | inactive |  |
| C=CC(F)(F)C(F)(F)C(F)(F)C(F)(F)C(F)(F)C(F)(F)C(F)(F)C(F)(F)F | inactive |  |
| O=C(CC(=O)C(F)(F)C(F)(F)F)C(F)(F)F | inactive |  |
| O=C(O)C(F)(F)C(F)(F)C(F)(F)C(F)(F)C(F)(F)C(F)(F)C(F)(F)C(F)(F)C(F)(F)C(F)F | inactive | 50.9 µM (active) |
| FC(F)(F)C(F)(F)C(F)(F)N(C(F)(F)C(F)(F)C(F)(F)F)C(F)(F)C(F)(F)C(F)(F)F | inactive |  |
| Nc1ccc([N+](=O)[O-])cc1O | inactive |  |
| CCc1ccc(C(c2ccc(CC)cc2)C(Cl)Cl)cc1 | inactive |  |
| OCCCC(F)(F)C(F)(F)C(F)(F)C(F)(F)C(F)(F)C(F)(F)C(F)(F)F |  | 54.9 µM (active) and 47.5 µM (active) |
| CCc1c(Br)c(Br)c(Br)c(Br)c1Br | inactive |  |
| O=C(O)C=C(C(F)(F)F)C(F)(F)F | inactive |  |
| O=C(O)C(F)(F)C(F)(F)OC(F)(F)F | inactive |  |
| O[Si](c1ccccc1)(c1ccccc1)c1ccccc1 | inactive |  |
| C=C(C)C(=O)OCCC(F)(F)C(F)(F)C(F)(F)C(F)(F)C(F)(C(F)(F)F)C(F)(F)F | inactive |  |
| O=P(O)(O)OCCC(F)(F)C(F)(F)C(F)(F)C(F)(F)C(F)(F)C(F)(F)F | inactive |  |
| CCCCNc1ccccc1 | inactive |  |
| FC(F)(I)C(F)(F)C(F)(F)C(F)(F)I |  | 56 µM (active) and 47.7 µM (active) and 46.9 µM (active) |
| OCC(F)(F)C(F)(F)C(F)(F)C(F)(F)C(F)(F)C(F)(F)F | inactive |  |

From PubChem BioAssay (EPA / NIEHS)
